Compound activity: PubChem, National Center for Advancing Translational Sciences (NCATS)
The list is not random: actives were taken first. Their share in the collection is about 2.7%.
ALOX12 inh – Primary qHTS assay for inhibitors of human arachidonate 12S-lipoxygenase (ALOX12): Round 2 | AID 1671190, 2021 | purified 12hLO, xylenol orange hydroperoxide absorbance | Potency, µM (series often up to 108 µM), without a hit: top-dose activity change, negative = inhibition, actives largely listed as inhibitors | hit rate 1.1% among 580,000 | Polyunsaturated fatty acid lipoxygenase ALOX12 (Homo sapiens), P18054; note: potency is the fitted concentration of half-maximal effect; % is set by controls: 0 for no effect and ±100 for the full control effect
Target sequence (P18054 whole entry, looked up): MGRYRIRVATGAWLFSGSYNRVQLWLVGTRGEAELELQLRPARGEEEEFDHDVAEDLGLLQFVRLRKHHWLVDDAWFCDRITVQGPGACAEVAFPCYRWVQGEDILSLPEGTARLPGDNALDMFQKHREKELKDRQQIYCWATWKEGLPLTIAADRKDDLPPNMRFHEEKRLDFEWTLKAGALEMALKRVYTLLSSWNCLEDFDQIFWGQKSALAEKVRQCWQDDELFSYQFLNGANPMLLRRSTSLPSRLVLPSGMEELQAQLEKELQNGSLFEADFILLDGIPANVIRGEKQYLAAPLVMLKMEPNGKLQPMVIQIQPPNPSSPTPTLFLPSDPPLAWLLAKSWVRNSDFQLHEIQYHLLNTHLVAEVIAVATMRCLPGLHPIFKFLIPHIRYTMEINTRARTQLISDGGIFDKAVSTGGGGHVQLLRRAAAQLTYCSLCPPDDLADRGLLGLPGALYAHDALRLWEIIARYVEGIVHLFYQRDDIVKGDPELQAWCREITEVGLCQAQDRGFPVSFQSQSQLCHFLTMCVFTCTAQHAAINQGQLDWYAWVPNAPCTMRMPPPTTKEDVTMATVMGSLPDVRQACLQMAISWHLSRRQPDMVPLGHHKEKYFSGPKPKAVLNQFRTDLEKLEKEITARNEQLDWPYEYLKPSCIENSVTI
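Purified human 12hLO at 150 nM in 25 mM Hepes, 0.01% Triton X-100, pH 7.0, preincubated 15 min at room temperature with compound. Reaction started with 40 uM arachidonic acid, 30 min at room temperature. Hydroperoxide measured by Fe-xylenol orange, 573/405 nm absorbance ratio.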
A549 viability – Nrf2 qHTS screen for inhibitors: counterscreen for cytotoxicity | A549 ARE-Fluc cells, CellTiter-Fluor viability, 18-24 h | AID 504648, 2011 | Potency, µM (series often up to 46 µM), for the others: top-dose activity change, negative = cytotoxicity, most hits filed as inhibitors | hit rate 0.16% among 390,000; note: potency is the fitted concentration of half-maximal effect; % is set by controls: 0 for no effect and ±100 for the full control effect
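Cytotoxicity counterscreen: CellTiter-Fluor fluorescence was measured in A549 ARE_Fluc cells after 18-24 h of compound exposure in a concentration series. The subsequent BugLite luminescent read reports ARE-luciferase activity.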
LDHA inh – qHTS assay for inhibitors of human lactate dehydrogenase | purified LDHA, NADH/diaphorase-resazurin fluorescence; hits give low values | activity change, % (values are at about 110 or 230 µM) | L-lactate dehydrogenase A chain (Homo sapiens), P00338 | hit rate 0.15% among 480,000; in the data active = activity change below about -30%; inconclusive = mostly about -25% to -30%;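 note: plate controls were DMSO wells for no effect and wells without enzyme for full effect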
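Enzyme activity of human lactate dehydrogenase 5 (2 nM; 0.06 mM NADH, 0.2 mM pyruvate, 5 min, RT) is measured via a resazurin/diaphorase fluorescence readout of residual NADH.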
Nrf2 ARE act – qHTS of Nrf2 Activators | AREc32 ARE-luciferase reporter (MCF7-derived line), luminescence, 24 h | AID 624171, 2012 | Potency, µM (top dose mostly 46.1 µM), for inactives: at the top dose activation, actives largely listed as activators | hit rate 0.31% among 410,000; note: potency is the fitted concentration of half-maximal effect; % of control where 0% means no effect; nearly all actives have a fitted effect of over 65% in size
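AREc32 cells carrying an ARE-driven firefly luciferase, 1000 cells/well in OPTI-MEM with 5% FBS, dosed after overnight attachment and incubated 24 hr at 37 deg C. Steady-Glo luminescence read after 30 min at RT.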
ERG Ets-DNA blk – qHTS for Small Molecule Inhibitors of the ERG Ets/DNA interaction; AID 624246, 2012; hit rate 0.028% among 370,000; Potency, µM (series often up to 76.9 µM), without a hit: at the top dose FP activity, negative = inhibition, hits mostly inhibitors; Transcriptional regulator ERG (Homo sapiens), P11308; fluorescence polarization, His-ERG Ets domain / labelled DNA; active = well fitted inhibition curve with a large enough effect in the polarisation, with a control signal flat; inconclusive = small, poorly fitted or top-dose-only effect, or effect the other way, or a change in a side signal; inactive = no such curve, though single readings can be large or run the other way; the % refers to the polarisation;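 note: polarization taken with two DNA probes labelled with fluorescein and Texas red; potency is the fitted concentration of half-maximal effect; % of control where 0% means no effect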
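His-tagged ERG Ets domain (1 uM in the protein solution; 300mM KCl, 50mM Tris-HCl, 1mM EDTA, 1mM DTT, pH 7.5) received compound, then a probe mix of 5 nM fluorescein-DNA and 100nM Texas-615-DNA. Fluorescence polarization was read for both dyes.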
Nrf2 inh – Nrf2 qHTS screen for inhibitors; A549 ARE-Fluc reporter, luciferase luminescence, 18-24 h; hit rate 2.1% among 360,000; AID 504444, 2011; Potency, µM (series often up to 46 µM), inactives show top-dose activity change, negative = inhibition, hits mostly inhibitors; note: potency is the fitted concentration of half-maximal effect; % is set by controls: 0 for no effect and ±100 for the full control effect; nearly all actives have a fitted effect of over 60% in size
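Quantitative HTS in A549 cells stably bearing an antioxidant response element-firefly luciferase construct. Inhibition of Nrf2-driven transcription was scored by luminescence after 18-24 h of compound exposure at 37 °C.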
* marks the source's active call; other numbers are inactive results; ! = not active in a repeat; [ ] = another dose, or the depositor's remark. Unless noted, calls come from the whole dose curve; as a rule, active = well fitted curve in the direction sought with a large enough effect; inconclusive = small, poorly fitted or top-dose-only effect, or another doubt; inactive = no such curve, though single readings can be large; an effect the other way counts as inactive or inconclusive.

Screening COCCCOc1ccnc(CS(=O)c2nc3ccccc3[nH]2)c1C (stereo not given) returned ALOX12 inh 45µM*!, A549 viability 0%, LDHA inh 17, Nrf2 ARE act 6%, ERG Ets-DNA blk -3% and Nrf2 inh -4%.
COc1ccc(CCC(=O)N2CCC3(CC2)NC(=O)N(c2cccc(F)c2)N3)cc1 was read as ALOX12 inh 5µM*.
For Cc1ccc(S(=O)(=O)c2cn(CC(=O)Nc3ccc(C)c(F)c3)c3nc(C)ccc3c2=O)c(C)c1 the results were ALOX12 inh inconclusive and LDHA inh 7.
COc1ccc(CC(=O)N[C@H]2C[C@@H](c3nc(-c4ccc(OC(F)(F)F)cc4)no3)N(C)C2)cc1 was read as ALOX12 inh 30%.
N#Cc1ccc(CN2CCN(Cc3nnsc3Cl)CC2)cc1 was read as ALOX12 inh inconclusive and LDHA inh -7.
`O=C(N/N=C/C(Br)=C/c1ccccc1)c1ccncc1` gave ALOX12 inh inconclusive, A549 viability -8%, LDHA inh -3, Nrf2 ARE act inconclusive, ERG Ets-DNA blk 5% and Nrf2 inh -20%.
Screening COc1ccc(CCN2CCCC(CN(C)C(=O)c3ccoc3C)C2)cc1 (stereo not given) returned ALOX12 inh 373%, A549 viability -2%, LDHA inh 4, Nrf2 ARE act 2%, ERG Ets-DNA blk 6% and Nrf2 inh -1%.
`CCOc1ccc(-n2c(Cc3ccccc3)nnc2SCc2nc(-c3cccs3)no2)cc1` gave ALOX12 inh -24%, A549 viability inconclusive, LDHA inh -1, Nrf2 ARE act 6%, ERG Ets-DNA blk -1% and Nrf2 inh 18µM*.
`COc1ccccc1C1CC(=O)Oc2cc(C)c(Cl)cc21` (stereo not given) gave ALOX12 inh 40µM*, A549 viability -1%, LDHA inh 3, Nrf2 ARE act -1%, ERG Ets-DNA blk -7% and Nrf2 inh -4%.
For Cc1ccccc1Nc1nnc(SCC(=O)c2c(N)n(C)c(=O)n(C)c2=O)s1 the results were ALOX12 inh 0%, A549 viability 2%, LDHA inh -2, Nrf2 ARE act 0%, ERG Ets-DNA blk 7% and Nrf2 inh -1%.
`CC[C@@]1(C(=O)OC)N[C@H](CN(C)C(=O)COC)[C@@H]2C(=O)N(C)C(=O)[C@@H]21` gave ALOX12 inh 5µM*, A549 viability 8%, LDHA inh 1, Nrf2 ARE act 0%, ERG Ets-DNA blk -10% and Nrf2 inh 4%.
`COc1cc(OC)c2ccc(=O)oc2c1C(CCN1CCCC(C)C1)c1ccc2c(c1)OCO2` (stereo not given) gave ALOX12 inh -56%, A549 viability 16µM*, LDHA inh 1, Nrf2 ARE act 6%, ERG Ets-DNA blk 14% and Nrf2 inh 14%.
`Cc1cccc(-c2noc([C@@H]3Cc4nc[nH]c4CN3C(=O)NC3CCCCC3)n2)c1` gave ALOX12 inh 13µM*.
Screening O=C(Nc1ccc(F)cc1)N1CCC(c2nc3c(nnn3Cc3cccc(Cl)c3)c(=O)[nH]2)CC1 returned ALOX12 inh -7%, A549 viability inconclusive, LDHA inh 2, Nrf2 ARE act 4%, ERG Ets-DNA blk -7% and Nrf2 inh 21µM*.
For CCOc1ccccc1C(=O)NC1CCN(c2cc(-c3ccc(OC)cc3)[nH]n2)C1 (stereo not given) the results were ALOX12 inh 67%.
For O=C(NCc1ccccc1)C1CCN(S(=O)(=O)/C=C/c2ccccc2)CC1 the results were ALOX12 inh 12% and LDHA inh 0.
`Cc1ccc(S(=O)(=O)n2cccc2/C=C/[N+](=O)[O-])cc1` gave ALOX12 inh 35µM*, LDHA inh 4 and Nrf2 ARE act -7%.
Screening Cc1cc(=O)oc2cc(OCc3nc(-c4cccc(Cl)c4)no3)ccc12 returned ALOX12 inh inconclusive and LDHA inh 1.
`CCOc1cccc(C(c2c[nH]c3ccccc23)c2c[nH]c3ccccc23)c1O` gave ALOX12 inh 4µM* and LDHA inh -23.
CN(C)C(=O)c1cnc(Cc2c[nH]c3ccccc23)c(I)c1 was read as ALOX12 inh 14µM*.
Cc1c2cnn(CC(=O)NCc3ccccc3)c(=O)c2c(C)n1Cc1ccccc1 was read as ALOX12 inh 18% and LDHA inh -3.
Screening O=C(CSc1oc(-c2ccc(F)cc2)nc1S(=O)(=O)c1ccc(Cl)cc1)c1ccccc1 returned ALOX12 inh inconclusive, A549 viability -5%, LDHA inh -4, Nrf2 ARE act -1%, ERG Ets-DNA blk -1% and Nrf2 inh -2%[9.27 µM].
CCCCCCOc1ccc(C(=O)/C=C/C(=O)O)cc1 was read as ALOX12 inh inconclusive and LDHA inh 1.
`O=C(NC1CCCCC1)c1ccc(S(=O)(=O)NCc2ccco2)cc1` gave ALOX12 inh 0%, A549 viability -4%, LDHA inh -3, Nrf2 ARE act 0%, ERG Ets-DNA blk -5% and Nrf2 inh 10%.
For CCc1ccc(-n2nc3cc(C)c(N)cc3n2)cc1 the results were ALOX12 inh 20µM*, A549 viability -3%, LDHA inh 9, Nrf2 ARE act 8%, ERG Ets-DNA blk 1% and Nrf2 inh inconclusive.
COc1ccc2c(c1)C(C)=CC(C)(C)N2C(=O)Nc1cccc(Cl)c1 was read as ALOX12 inh 40µM* and LDHA inh 2.
Screening CC(C)CC(=O)NN=C1CCC(C(C)(C)C)CC1 (stereo not given) returned ALOX12 inh 1% and LDHA inh 16.
For C=CC(=O)Nc1cccc(Nc2nc(NC3CCC(N(C)C)CC3)nc3c2ncn3C(C)C)c1 (stereo not given) the results were ALOX12 inh -30%[57.4 µM].
COc1ccccc1C(=O)Oc1cc(N)n(S(=O)(=O)c2ccc(C)cc2)n1 was read as ALOX12 inh 0%, A549 viability -16%, LDHA inh -3, Nrf2 ARE act 0%, ERG Ets-DNA blk -4% and Nrf2 inh inconclusive.
Screening CC(C)NC(=O)/C(C#N)=C/c1ccc(C(=O)O)cc1 returned ALOX12 inh 22µM* and LDHA inh 2.
